Test results reported in PubChem BioAssay.
Calls of active or inactive are those of the source.

What was measured:
[1] = tested on: Plasmodium falciparum Sir2 (PF13_0152, Sir2A); assay: pfSir2 binders on small-molecule microarrays, primary screen, biochemical, small-molecule microarray, 635 nm fluorescence (AID 1098); details: small-molecule microarray binding, fluorescence 635 nm; higher = more signal;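 note: score merges spot fluorescence intensity with its signal-to-noise ratio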
[2] = small-molecule microarray binders of probe aDKK1, primary screen, biochemical, biotinylated probe, 635/667 nm fluorescence (AID 1099); details: higher = more signal;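 note: score merges 667nm spot fluorescence with signal to noise across triplicate slides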
[3] = small-molecule microarray binders of probe aCHRDL2, primary screen, biochemical, biotinylated probe, 635/667 nm fluorescence (AID 1100); details: higher = more signal
[4] = splicing luciferase reporter signal modulators, primary screen, spliceosome inhibition project, cell-based, HEK293, splice +/- reporter (AID 1101); details: luminescence, 24 h, higher = more signal, called active from +8 up or from −8 down;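 note: HEK293 cells carrying a splicing-competent luciferase reporter gene; test concentration not given here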
[5] = target: Fibroblast growth factor 10 (Homo sapiens) (UniProt O15520); assay: FGF10 binders on small-molecule microarrays, primary screen, biochemical, small-molecule microarray, 635 nm fluorescence (AID 1102); details: FGF10 binding, fluorescence 635 nm, higher = more signal
[6] = tested on: glycogen synthase kinase-3 (GSK3A per assay name; protocol says GSK3B); assay: GSK3 binders on small-molecule microarrays, primary screen, biochemical, small-molecule microarray, 635 nm fluorescence, GSK3A (AID 1103); details: small-molecule microarray binding, fluorescence 635 nm; higher = more signal; note: the record names both GSK3A and GSK3B
[7] = target: Epidermal growth factor receptor (Homo sapiens) (UniProt P00533); assay: EGFR binders on small-molecule microarrays, primary screen, biochemical, small-molecule microarray, 635 nm fluorescence (AID 1104); details: EGFR binding, higher = more signal;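 note: score merges 667 nm emission intensity with spot signal to noise over triplicate slides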
[8] = target: Follistatin-related protein 3 (Homo sapiens) (UniProt O95633); assay: FSTL3 binders on small-molecule microarrays, primary screen, biochemical, small-molecule microarray, 635 nm fluorescence (AID 1105); details: FSTL3 binding, higher = more signal;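 note: score merges emission near 667 nm and signal to noise per printed spot across three slides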
[9] = target: Dickkopf-related protein 1 (Homo sapiens) (UniProt O94907); assay: DKK1 binders on small-molecule microarrays, primary screen, biochemical, small-molecule microarray, 635 nm fluorescence scan (AID 1106); details: DKK1 binding, higher = more signal;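 note: score merges emission near 667 nm with signal to noise over three replicate slides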
[10] = tested on: Inhibin beta A chain (activin A); assay: INHBA (activin A) binders on microarrays, primary screen, biochemical, small-molecule microarray, 635 nm fluorescence scan (AID 1107); details: small-molecule microarray binding, higher = more signal;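 note: mouse activin A protein probed at 4.33 µg/mL on printed slides; score merges bound-protein fluorescence near 667 nm with spot signal-to-noise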
[11] = tested on: Human papillomavirus type 1a protein E7 (residues 44-93); assay: HPV1a E7 fragment binders on microarrays, primary screen, biochemical, small-molecule microarray, residues 44-93, 635 nm fluorescence (AID 1108); details: small-molecule microarray binding, fluorescence 635 nm; higher = more signal;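 note: E7 fragment applied at 1 µg/mL in TBST for 1 h at 4 C; score combines spot fluorescence with its signal to noise ratio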
[12] = modulators of HCV replicon luciferase signal, primary screen, HCV replication inhibitor project, Huh7 cells, luciferase reporter (AID 1109); details: 48 h, higher = more signal;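 note: huh7 hepatoma cells harbouring a luciferase neomycin HCV replicon reporter; luciferase luminescence as measure of HCV replicon replication; test concentration not given here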
[13] = target: Left-right determination factor 2 (Homo sapiens) (UniProt O00292); assay: LEFTY2 binders on small-molecule microarrays, primary screen, biochemical, small-molecule microarray, 635 nm fluorescence scan (AID 1110); details: LEFTY2 binding, higher = more signal
[14] = target: Calmodulin-1 (Homo sapiens) (UniProt P0DP23); assay: CALM1 binders on microarrays, EGTA buffer, profiling panel, biochemical, small-molecule microarray, Cy5-labelled CALM1 (AID 1111); details: Cy5-CALM1 binding fluorescence, higher = more signal;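 note: labelled calmodulin applied in Tris saline Tween buffer holding calcium plus EGTA and DTT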
[15] = target: Calmodulin-1 (Homo sapiens) (UniProt P0DP23); assay: calcium-bound CALM1 binders on microarrays, profiling panel, artefact control for SMM control-protein annotation, biochemical, small-molecule microarray, Cy5-labelled CALM1, plus calcium (AID 1112); details: Cy5-CALM1 binding fluorescence, higher = more signal;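 note: score merges spot fluorescence with signal to noise from triplicate slides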
[16] = small-molecule microarray binders of probe aWnt5a, primary screen, biochemical, biotinylated probe, 635/667 nm fluorescence (AID 1113); details: higher = more signal;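 note: score merges 667 nm fluorescence intensity with signal-to-noise per printed feature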
[17] = small-molecule microarray binders of probe aShh, primary screen, biochemical, biotinylated probe, 635/667 nm fluorescence (AID 1114); details: higher = more signal;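 note: probe is biotin-labelled aShh protein from a stem cell growth factor screen; measures binding of labelled protein to compounds printed on the slide; score merges feature fluorescence at 667 nm with signal-to-noise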
[18] = small-molecule microarray binders of probe aNog, primary screen, biochemical, biotinylated probe, 635/667 nm fluorescence (AID 1115); details: higher = more signal;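 note: probe is biotinylated aNog protein used at 0.15 µg/mL for 1 h at 4 C; z-score combines 667 nm fluorescence of each spot with its signal to noise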
[19] = target: Torsin-1A-interacting protein 1 (Homo sapiens) (UniProt Q5JTV8); assay: LAP1 binders from COS7 cell lysate, primary screen, small-molecule microarray, 635/667 nm fluorescence (AID 1116); details: COS7-hLAP1 lysate binding, 635 nm fluorescence, higher = more signal
[20] = target: Alpha-bungarotoxin (Bungarus multicinctus) (UniProt P60615); assay: alpha-bungarotoxin binders on microarray, profiling panel, artefact control for SMM control protein annotation, biochemical, small-molecule microarray, Alexa647 label, 635/667 nm fluorescence (AID 1117); details: alpha-BTX-A647 binding fluorescence, higher = more signal
Sequence of Alpha-bungarotoxin (Bungarus multicinctus) (P60615 whole entry, looked up): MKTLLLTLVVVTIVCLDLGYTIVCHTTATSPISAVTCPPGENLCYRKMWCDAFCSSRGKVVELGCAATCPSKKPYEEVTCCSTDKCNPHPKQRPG

Sequence of Fibroblast growth factor 10 (Homo sapiens) (O15520 whole entry, looked up): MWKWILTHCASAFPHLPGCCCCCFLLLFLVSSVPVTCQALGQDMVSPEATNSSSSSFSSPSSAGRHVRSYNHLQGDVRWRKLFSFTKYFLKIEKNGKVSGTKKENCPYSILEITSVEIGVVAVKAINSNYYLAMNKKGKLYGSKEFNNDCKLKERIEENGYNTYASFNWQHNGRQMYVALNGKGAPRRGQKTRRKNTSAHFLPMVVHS
Sequence of Left-right determination factor 2 (Homo sapiens) (O00292 whole entry, looked up): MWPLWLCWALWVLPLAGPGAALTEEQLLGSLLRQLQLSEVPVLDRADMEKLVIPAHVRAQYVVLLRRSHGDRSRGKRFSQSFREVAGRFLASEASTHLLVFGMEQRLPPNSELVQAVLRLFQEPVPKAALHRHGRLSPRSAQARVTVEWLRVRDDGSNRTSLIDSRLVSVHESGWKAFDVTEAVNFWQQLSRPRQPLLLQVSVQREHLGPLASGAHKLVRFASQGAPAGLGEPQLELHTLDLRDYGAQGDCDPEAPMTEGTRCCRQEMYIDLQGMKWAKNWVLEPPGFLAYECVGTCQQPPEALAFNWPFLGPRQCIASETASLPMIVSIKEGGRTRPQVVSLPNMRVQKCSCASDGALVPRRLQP
Sequence of Torsin-1A-interacting protein 1 (Homo sapiens) (Q5JTV8 whole entry, looked up): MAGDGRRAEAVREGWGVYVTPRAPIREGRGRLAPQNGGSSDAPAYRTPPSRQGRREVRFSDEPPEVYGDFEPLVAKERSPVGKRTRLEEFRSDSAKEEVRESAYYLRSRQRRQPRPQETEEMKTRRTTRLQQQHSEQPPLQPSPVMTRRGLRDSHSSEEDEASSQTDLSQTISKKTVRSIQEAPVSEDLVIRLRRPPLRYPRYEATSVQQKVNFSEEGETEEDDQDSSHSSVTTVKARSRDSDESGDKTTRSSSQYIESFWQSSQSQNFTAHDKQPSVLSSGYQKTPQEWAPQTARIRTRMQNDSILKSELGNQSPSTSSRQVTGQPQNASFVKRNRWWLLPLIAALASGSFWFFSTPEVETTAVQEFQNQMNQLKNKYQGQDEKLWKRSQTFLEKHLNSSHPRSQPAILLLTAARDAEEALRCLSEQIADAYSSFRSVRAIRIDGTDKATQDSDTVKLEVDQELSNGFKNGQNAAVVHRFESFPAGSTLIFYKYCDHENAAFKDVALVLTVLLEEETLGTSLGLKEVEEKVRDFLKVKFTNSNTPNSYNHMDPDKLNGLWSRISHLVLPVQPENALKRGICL
Sequence of Follistatin-related protein 3 (Homo sapiens) (O95633 whole entry, looked up): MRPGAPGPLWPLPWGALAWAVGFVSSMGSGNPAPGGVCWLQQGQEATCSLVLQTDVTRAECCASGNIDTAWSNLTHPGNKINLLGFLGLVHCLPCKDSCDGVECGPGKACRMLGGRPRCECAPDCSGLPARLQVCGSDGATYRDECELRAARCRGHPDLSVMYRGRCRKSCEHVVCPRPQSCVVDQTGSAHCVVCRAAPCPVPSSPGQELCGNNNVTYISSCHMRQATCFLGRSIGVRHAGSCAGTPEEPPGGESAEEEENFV
Sequence of Dickkopf-related protein 1 (Homo sapiens) (O94907 whole entry, looked up): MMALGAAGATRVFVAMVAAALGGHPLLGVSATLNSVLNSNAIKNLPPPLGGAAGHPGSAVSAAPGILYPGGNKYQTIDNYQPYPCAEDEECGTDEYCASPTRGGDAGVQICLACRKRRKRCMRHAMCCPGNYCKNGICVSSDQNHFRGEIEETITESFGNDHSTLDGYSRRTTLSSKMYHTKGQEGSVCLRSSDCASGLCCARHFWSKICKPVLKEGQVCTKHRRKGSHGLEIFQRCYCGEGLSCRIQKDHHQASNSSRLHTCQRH
Sequence of Epidermal growth factor receptor (Homo sapiens) (P00533 whole entry, looked up): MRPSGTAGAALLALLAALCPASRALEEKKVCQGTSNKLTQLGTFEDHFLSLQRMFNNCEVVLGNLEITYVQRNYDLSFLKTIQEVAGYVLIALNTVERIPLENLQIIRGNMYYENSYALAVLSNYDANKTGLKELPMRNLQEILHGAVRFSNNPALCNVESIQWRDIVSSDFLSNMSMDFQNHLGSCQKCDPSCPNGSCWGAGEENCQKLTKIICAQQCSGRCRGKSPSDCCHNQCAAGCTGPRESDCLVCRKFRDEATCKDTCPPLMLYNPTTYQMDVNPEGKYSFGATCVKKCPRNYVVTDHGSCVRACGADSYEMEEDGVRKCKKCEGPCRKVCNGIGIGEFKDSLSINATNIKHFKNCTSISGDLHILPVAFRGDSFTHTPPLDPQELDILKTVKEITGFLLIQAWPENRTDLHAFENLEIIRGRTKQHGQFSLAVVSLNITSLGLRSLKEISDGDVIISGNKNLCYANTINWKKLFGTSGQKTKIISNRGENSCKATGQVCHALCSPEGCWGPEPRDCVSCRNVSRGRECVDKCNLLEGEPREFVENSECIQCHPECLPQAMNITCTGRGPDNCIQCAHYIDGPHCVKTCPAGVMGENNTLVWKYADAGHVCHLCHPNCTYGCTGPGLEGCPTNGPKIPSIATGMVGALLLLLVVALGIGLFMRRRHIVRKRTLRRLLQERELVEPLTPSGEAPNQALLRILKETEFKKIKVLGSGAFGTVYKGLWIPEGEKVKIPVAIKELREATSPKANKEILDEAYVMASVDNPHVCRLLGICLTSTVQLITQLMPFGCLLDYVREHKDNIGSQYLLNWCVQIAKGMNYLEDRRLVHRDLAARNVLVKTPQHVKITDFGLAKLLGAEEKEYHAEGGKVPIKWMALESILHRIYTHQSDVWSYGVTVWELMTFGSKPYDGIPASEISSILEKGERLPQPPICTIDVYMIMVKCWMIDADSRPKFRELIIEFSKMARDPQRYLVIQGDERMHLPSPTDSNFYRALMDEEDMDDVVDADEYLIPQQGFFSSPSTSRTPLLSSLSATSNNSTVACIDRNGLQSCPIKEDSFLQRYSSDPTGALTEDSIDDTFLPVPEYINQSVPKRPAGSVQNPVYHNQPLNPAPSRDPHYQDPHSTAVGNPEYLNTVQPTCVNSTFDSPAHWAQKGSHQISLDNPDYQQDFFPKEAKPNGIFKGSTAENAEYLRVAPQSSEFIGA

| Structure (SMILES) | composite z-score [1] | composite z-score [2] | composite z-score [3] | z-score [4] | composite z-score [5] | composite z-score [6] | composite z-score [7] | composite z-score [8] | composite z-score [9] | composite z-score [10] | composite z-score [11] | z-score [12] | composite z-score [13] | composite z-score [14] | composite z-score [15] | composite z-score [16] | composite z-score [17] | composite z-score [18] | composite z-score [19] | composite z-score [20] |
| --- | --- | --- | --- | --- | --- | --- | --- | --- | --- | --- | --- | --- | --- | --- | --- | --- | --- | --- | --- | --- |
| COC(=O)[C@@]1(Cc2ccc(F)cc2)[C@H]2c3cc(C(=O)N(C)C)n(Cc4ccc(C)c(F)c4F)c3C[C@H]2CN1C(=O)c1ccccc1 | 0.0477 | 0.871 | 1.03 | -0.509 (inactive) | 0.158 | -0.224 | 0.558 | -0.0326 | -0.693 | 1.39 | 1.33 | -1.34 | -0.0601 | 1.61 | 0.962 | 0.0037 | 0.141 | -0.0053 | 0.692 | 0.298 |
| COCCCNC(=O)[C@]1(Cc2ccccc2CN=[N+]=[N-])N=C(c2ccc(OCCCO)cc2)O[C@@H]1c1ccccc1CN=[N+]=[N-] | 1.59 | 1.35 | 1.25 | 0.438 (inactive) | 0.944 | 1.19 | 0.119 | 0.07 | -0.214 | 0.413 | -0.113 | -2.54 | 0.0705 | 1.85 | 0.945 | 0.19 | 0.417 | 1.92 | 2.09 | 1.3 |
| COC(=O)C(CC#Cc1ccc2c(c1)[C@]1(C(=O)N2)[C@H](c2ccc(O)cc2)N2[C@H](c3ccccc3)[C@H](c3ccccc3)OC(=O)[C@H]2[C@@H]1C(=O)O)C(=O)OC | 1.26 | -0.114 | 0.374 | -0.226 (inactive) | 0.159 | -0.375 | -0.297 | 0.528 | -0.217 | 0.201 | 0.69 | -0.76 | 0.029 | 0.351 | 0.0474 | -0.175 | -0.206 | -0.124 | -0.347 | 0.33 |
| O=C1O[C@H](c2ccccc2)[C@H](c2ccccc2)N2[C@H]1[C@@H](C(=O)N1CCCCCCC1)[C@]1(C(=O)Nc3ccccc31)[C@H]2c1ccc(O)cc1 | 2.04 | 2.68 | 1.79 | -0.365 (inactive) | 1.68 | 1.49 | 2 | 1.8 | 2.68 | 2 | 1.52 | -1.09 | 1.86 | 3.09 | 1.64 | 1.63 | 3.71 | 3.66 | 5.68 | 3.36 |
| COc1ccc([Si](C)(C)[C@@H]2[C@@H](CC(=O)N3Cc4ccccc4C[C@H]3CO)O[C@]3(C(=O)N(Cc4cccc(N5CCCCC5=O)c4)c4ccccc43)[C@H]2C)cc1 | 0.856 | -0.154 | -0.222 | -1.46 (inactive) | 0.689 | 1.2 | 0.968 | 1.33 | 1.17 | 0.435 | 1.09 | -3.47 | 0.709 | 0.836 | -0.219 | -0.0585 | 0.0557 | 0.228 | 1.11 | 1.9 |
| C=CCOC(=O)[C@@H]1[C@H]2C(=O)O[C@H](c3ccccc3)[C@H](c3ccccc3)N2[C@H](c2ccc(OCCOC(=O)[C@@H]3C[C@@H]4C(=O)N5CCC[C@H]5C(=O)N4[C@@H]3c3cccc(OCCO)c3)cc2)[C@@]12C(=O)Nc1ccc(I)cc12 | 1.04 | -0.297 | -0.121 | -0.64 (inactive) | 1.18 | 1.12 | 0.754 | 1.11 | 1.1 | 0.607 | 1.31 | -1.01 | 0.56 | 1.25 | -0.141 | -0.0718 | -0.264 | -0.342 | 0.972 | 1.11 |
| COc1cc2c(cc1OC)CN(C(=O)[C@@H]1[C@H]3C(=O)O[C@H](c4ccccc4)[C@H](c4ccccc4)N3[C@H](c3ccc(OCCO)cc3)[C@@]13C(=O)Nc1ccc(C#CCCO)cc13)CC2 | 1.18 | -0.0226 | 0.772 | -0.921 (inactive) | 1.28 | 1.27 | 0.714 | 1.23 | 0.646 | 0.638 | 1.44 | -1.53 | 1.01 | 1.73 | 1.01 | 0.265 | 0.391 | 1.8 | 1.33 | 1.36 |
| O=C(O)[C@@]1(Cc2ccccc2)COC(c2ccc(OCCCO)cc2)=N1 | 1.01 | 0.413 | 0.988 | 0.483 (inactive) | -0.38 | -0.835 | -0.645 | -1.14 | -0.91 | 0.53 | 0.0262 | 0.923 | -0.714 | -0.106 | 0.0951 | -0.217 | 0.214 | 0.0254 | 0.28 | -0.47 |
| CCOC(=O)C[C@H]1[C@H](OC(=O)Cc2ccc3c(c2)OCO3)[C@@H](NC(=O)c2ccccc2)c2cc(OCCCO)ccc2N1C(=O)c1ccccc1 | -0.0111 | -0.0126 | -0.0843 | -0.299 (inactive) | 0.603 | 0.505 | 0.437 | 0.371 | 0.276 | 0.524 | 0.487 | -0.183 | 0.24 | 0.334 | -0.469 | -0.128 | -0.221 | -0.18 | 0.223 | 0.652 |
| COC(=O)[C@]1(Cc2ccccc2CN=[N+]=[N-])N=C(c2ccc(OCCCO)cc2)O[C@@H]1c1ccccc1CN=[N+]=[N-] | 1.14 | -0.188 | 0.835 | -0.613 (inactive) | 0.468 | 0.419 | -0.267 | -0.302 | 0.127 | 0.721 | 0.0068 | -2.91 | -0.624 | -0.11 | -0.271 | -0.0346 | 0.246 | 0.589 | 1.39 | 1.48 |
| COC(=O)C(CC#Cc1ccc2c(c1)[C@]1(C(=O)N2)[C@H](c2ccccc2OCCO)N2[C@H](c3ccccc3)[C@H](c3ccccc3)OC(=O)[C@H]2[C@@H]1C(=O)Nc1nc2ccccc2s1)C(=O)OC | 1.21 | -0.0226 | -0.0159 | -0.333 (inactive) | 1.3 | 1.21 | 0.312 | 0.806 | 0.171 | 0.245 | 1.41 | -2.02 | 0.397 | 0.973 | -0.196 | -0.0239 | 0.233 | -0.466 | 0.874 | 1.5 |
